The source of these data is PubChem BioAssay (NCI).

Test systems include T-47D breast; BT-549 breast; MDA-MB-435 melanoma; SW-620 colon; MCF7 breast; HCT-116 colon; HCC-2998 colon; KM12 colon.
Experiment in all cases: NCI-60 one-dose screen, 48 h (100 = growth as untreated, 0 = no growth, -100 = all killed)
Common to all, as to settings: 10 µM unless noted

This is part of a sample that, as a whole, favours compounds with a hit. Of some 83,000 tested, about 20% had one in any assay.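 Results are percent growth after 48 hours of single-concentration exposure. 100 means growth as in untreated cells, lower positive values show inhibition; negative values down to -100 show cell death.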 Unmarked numbers belong to inactive results. Active and inactive are the calls of the source. The calls were made as follows: active = growth percent below 10; inactive = the rest.

On to `O=C1c2ccccc2C23C(=C(c4cncnc4)c4ccccc42)CCCN13` (stereo not drawn), for which the growth is 93.3% with T-47D breast; 120% in the assay with BT-549 breast; 94.6% with MDA-MB-435 melanoma; 103% with SW-620 colon; 103% in the assay with MCF7 breast; 97.9% in the assay on HCT-116 colon. Besides, the growth with HCC-2998 colon was 103%; in the assay with KM12 colon, 96.6%.
`Cc1ccccc1NC(=O)Nc1nc2ccc([N+](=O)[O-])cc2s1`: the growth is -10.8% (active) with T-47D breast; -2.98% (active) with BT-549 breast; 5.39% (active) in the assay on MDA-MB-435 melanoma; 11.6% in the assay with SW-620 colon; 4.12% (active) in the assay on MCF7 breast; 2.44% (active) in the assay on HCT-116 colon. Besides, the figures for the growth with HCC-2998 colon and with KM12 colon were 24.6% and 4.18% (active), respectively.
As to `C=C(C)[C@@H]1CC[C@]2(C(=O)N3CCN(C)CC3)CC[C@]3(C)[C@H](CC[C@@H]4[C@@]5(C)CC[C@H](OP(=O)(OCC)OCC)C(C)(C)[C@@H]5CC[C@]43C)[C@@H]12`, the growth in the assay on T-47D breast was 87.8%; in the assay on BT-549 breast it was 93.9%; in the assay on MDA-MB-435 melanoma it was 94.2%; in the assay with SW-620 colon, 82%; in the assay with MCF7 breast it was 68.9%; with HCT-116 colon, 24%. In addition, the growth with HCC-2998 colon and with KM12 colon was 94.4% in each case.
`O=S(=O)(NCCCNc1nccc(-c2[nH]c(-c3ccccc3)nc2-c2ccc(F)c(O)c2)n1)c1cccc(F)c1`: the growth was 73.4% in the assay on T-47D breast; 96.4% with BT-549 breast; 38% in the assay with MDA-MB-435 melanoma; 120% in the assay with SW-620 colon; 78.3% in the assay with MCF7 breast; 72.2% in the assay on HCT-116 colon. For the same compound, the figures for the growth in the assay with HCC-2998 colon and in the assay on KM12 colon were 114% and 88.9%, respectively.
`CCOC(=O)c1ccccc1NC1=C(Cl)C(=O)c2nc(C)ccc2C1=O`: the growth is 92.8% in the assay with T-47D breast; 114% with BT-549 breast; 111% in the assay with MDA-MB-435 melanoma; 94.8% in the assay on SW-620 colon; 87.5% in the assay with MCF7 breast; 99.1% with HCT-116 colon. The growth was 97.2% in the assay on HCC-2998 colon and 105% in the assay with KM12 colon.
Regarding `CN1CCN(Cc2ccc(NC(=O)c3cncc(C#Cc4cnc(N)nc4)c3)cc2C(F)(F)F)CC1`, the growth in the assay with T-47D breast is 19%; with BT-549 breast, 38.5%; in the assay with MDA-MB-435 melanoma, 12.9%; with SW-620 colon it was 10.4%; in the assay with MCF7 breast, 27.6%; with HCT-116 colon, 3.4% (active). Moreover, the growth in the assay with HCC-2998 colon is 42.5%; in the assay with KM12 colon it was 9.4% (active).
Take `Nc1nc(=O)n([C@H]2C[C@H](O)[C@@H](CO)O2)cc1C=O`: the growth with T-47D breast is 113%; with BT-549 breast, 116%; in the assay with MDA-MB-435 melanoma, 110%; with SW-620 colon, 107%; in the assay with MCF7 breast, 96.1%; with HCT-116 colon it was 91.3%. In addition, the growth with HCC-2998 colon was 87.7%; in the assay on KM12 colon, 103%.
For the compound `CN1CCN(c2ccc(Nc3nc(NCCNC(=O)c4ccc(F)cc4)c4sccc4n3)cc2)CC1`, the growth was 18.2% in the assay with T-47D breast; 56.1% in the assay with BT-549 breast; 46.9% in the assay with MDA-MB-435 melanoma; 75.2% in the assay on SW-620 colon; 41% in the assay with MCF7 breast; 22% with HCT-116 colon. In addition, the growth was 70.4% with HCC-2998 colon and 65.4% in the assay with KM12 colon.
For `CCOC(=O)C1=C(C)NC(C)=C(C(=O)OCc2ccccc2)C1c1cccc(C#N)c1` (stereo not drawn), the growth is 27% in the assay on T-47D breast; 31.7% with BT-549 breast; -10.4% (active) in the assay with MDA-MB-435 melanoma; 29.7% with SW-620 colon; 21.2% in the assay with MCF7 breast; 13.2% with HCT-116 colon. For the same compound, the growth was 70.8% in the assay with HCC-2998 colon and 25.5% in the assay with KM12 colon.
As to `CCCCSC1=C(Cl)CN(c2ccccc2)C1=O`, the growth in the assay with T-47D breast is 85%; in the assay on BT-549 breast, 110%; in the assay with MDA-MB-435 melanoma, 108%; in the assay on SW-620 colon it was 106%; in the assay with MCF7 breast, 51.5%; with HCT-116 colon, 104%. Besides, the growth with HCC-2998 colon is 105%; with KM12 colon, 93.7%.
Take `O=C(O)CC1CCN(c2ccc3nnc(Cl)n3n2)CC1`: the growth with T-47D breast was 96.8%; with BT-549 breast, 101%; in the assay with MDA-MB-435 melanoma it was 105%; in the assay on SW-620 colon, 102%; in the assay with MCF7 breast, 91.2%; in the assay with HCT-116 colon, 103%. The values for the growth in the assay with HCC-2998 colon and in the assay with KM12 colon were 107% and 98.1%, respectively.
On to `CN1CC[C@@H]2[C@@]3(C)CC[C@H](O)C(C)(C)[C@@H]3CC[C@@]2(C)[C@]2(C)CC[C@@]3(CO)CCC(C)(C)C[C@@H]3C12` (stereo partly drawn), for which the growth was 79.8% with T-47D breast; 96.7% in the assay on BT-549 breast; 95.7% in the assay with MDA-MB-435 melanoma; 90.2% with SW-620 colon; 77% with MCF7 breast; 77.9% in the assay with HCT-116 colon. In addition, the growth in the assay on HCC-2998 colon is 27.5%; in the assay with KM12 colon, 96.2%.
As to `CCNC(=O)Oc1ccc(/C(=C(/C)c2ccc(OC)cc2)c2ccc(OCCN3CCCCCC3)cc2)cc1`, the growth with T-47D breast was 26.6%; in the assay with BT-549 breast, 73.3%; in the assay on MDA-MB-435 melanoma it was 43.7%; in the assay with SW-620 colon it was -25.9% (active); in the assay with MCF7 breast, 8.81% (active); in the assay with HCT-116 colon, 13.4%. Moreover, the growth is 67.9% in the assay with HCC-2998 colon and 39.6% with KM12 colon.
As to `O=C(Nc1ccccc1)Nc1nc2ccc([N+](=O)[O-])cc2[nH]1`, the growth in the assay with T-47D breast is 14.7%; in the assay with BT-549 breast it was 77.8%; in the assay with MDA-MB-435 melanoma, 55.3%; with SW-620 colon, 56%; in the assay on MCF7 breast, 53.7%; in the assay with HCT-116 colon, 39.4%. For the same compound, the figures for the growth in the assay with HCC-2998 colon and in the assay with KM12 colon were 60.4% and 45.2%, respectively.
As for `CC(=O)/C(N=Nc1ccc2oc(=O)ccc2c1)=C(\C)O`, the growth is 8.7% (active) in the assay on T-47D breast; 33.2% in the assay with BT-549 breast; 33.2% with MDA-MB-435 melanoma; 17.6% in the assay with SW-620 colon; 25.8% with MCF7 breast; 12.1% in the assay on HCT-116 colon. Also, the growth with HCC-2998 colon was 35.7%; with KM12 colon it was 19%.
For the compound `COc1cc2cc(Oc3ccc(NC(=O)c4cc(C(F)(F)F)cc(C(F)(F)F)c4)cc3)c(C)nc2cc1OCCN1CCOCC1`, the growth was 84.7% with T-47D breast; 71.4% in the assay on BT-549 breast; 65.4% in the assay on MDA-MB-435 melanoma; 97.2% with SW-620 colon; 26.4% in the assay with MCF7 breast; 11.9% in the assay on HCT-116 colon. For the same compound, the growth is 113% with HCC-2998 colon and 73.5% in the assay with KM12 colon.
